# Laboratory results as given in PubChem BioAssay AID1942 (Johns Hopkins Ion Channel Center, 2009).
# Screen size: about 2,400 compounds; about 580 (24%) were called active.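 The calls were made as follows: active = activity change at or above the mean plus 3 SD of buffer wells without dofetilide, per plate; inactive = the rest.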 Not all results are given here.
# Target: Potassium voltage-gated channel subfamily KQT member 2 (Rattus norvegicus) (UniProt O88943)
# Experiment: KCNQ2 potentiation in CHO cells – cell-based, FluxOR thallium flux, counter-screen for hERG block protector project, confirmation (AID 1942);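 also: normalized value minus buffer-control mean plus three SD of buffer wells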
# Details: FluxOR thallium flux fluorescence, at 10 µM, hits give high values
# Chain of Potassium voltage-gated channel subfamily KQT member 2 (Rattus norvegicus) (O88943 whole entry, looked up): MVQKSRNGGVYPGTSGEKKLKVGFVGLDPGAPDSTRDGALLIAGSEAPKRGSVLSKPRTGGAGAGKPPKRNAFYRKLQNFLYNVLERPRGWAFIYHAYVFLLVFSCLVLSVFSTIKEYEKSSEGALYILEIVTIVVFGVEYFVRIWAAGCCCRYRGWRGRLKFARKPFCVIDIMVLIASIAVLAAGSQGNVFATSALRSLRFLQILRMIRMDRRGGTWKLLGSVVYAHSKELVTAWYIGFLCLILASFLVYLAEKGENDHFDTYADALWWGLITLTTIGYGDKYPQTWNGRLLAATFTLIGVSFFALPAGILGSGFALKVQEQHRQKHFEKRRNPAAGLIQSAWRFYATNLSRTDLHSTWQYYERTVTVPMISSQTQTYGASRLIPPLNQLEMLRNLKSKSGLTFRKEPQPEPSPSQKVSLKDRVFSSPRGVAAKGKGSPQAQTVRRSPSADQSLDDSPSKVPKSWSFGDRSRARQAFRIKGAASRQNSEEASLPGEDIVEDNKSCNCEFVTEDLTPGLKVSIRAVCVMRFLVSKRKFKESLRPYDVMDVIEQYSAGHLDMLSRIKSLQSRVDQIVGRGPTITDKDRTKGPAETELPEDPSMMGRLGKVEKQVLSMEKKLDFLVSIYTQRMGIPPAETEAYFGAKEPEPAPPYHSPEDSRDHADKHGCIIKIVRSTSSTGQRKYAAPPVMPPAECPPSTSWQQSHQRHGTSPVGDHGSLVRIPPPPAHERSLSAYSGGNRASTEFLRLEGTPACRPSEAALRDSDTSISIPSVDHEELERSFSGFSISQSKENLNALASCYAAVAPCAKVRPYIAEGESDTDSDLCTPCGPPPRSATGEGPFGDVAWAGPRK
row,Compound,"activity change, less the hit threshold"
1,COC(=O)c1ccc(C(=O)NC(=S)Nc2nc3c(s2)CC(C)CC3)cc1 (configuration not stated),-11.7% (inactive)
2,CCn1c(SCC(N)=O)nc2sc3c(c2c1=O)CCCC3,31.2% (active)
3,Cc1ccc(S(=O)(=O)N2CCOCC2)cc1NC(=O)COC(=O)c1cccnc1Cl,-22.8% (inactive)
4,Cc1ccc2[nH]c(C(=O)O)c(-c3ccccc3)c2c1,-8.1% (inactive)
5,Nc1ccc(Cl)c(NC(=O)c2cccs2)c1,-12.3% (inactive)
6,Cc1cc(Cl)c(S(=O)(=O)N2CCSCC2)cc1OCC(=O)NC1CCCCC1,57.4% (active)
7,Cc1cccc(N=Cc2cc(Br)cc(Cl)c2O)c1,30.4% (active)
8,O=C(N/N=C/c1cc(Cl)ccc1O)c1ccccc1Br,6.8% (active)
9,CCC(Cc1ccccc1)n1c(=S)[nH]c2ccccc2c1=O (configuration not stated),-14% (inactive)
10,Cc1ccc(C)c2sc(NC(=O)c3nc4ccccc4s3)nc12,-7.3% (inactive)
11,COC(=O)c1c(NC(=O)c2ccco2)sc2c1C(C(=O)OC)CC2 (configuration not stated),-18.3% (inactive)
12,CCOC(=O)c1c(NC(=O)CN2CCN(C(=O)c3ccco3)CC2)sc2c1CCCC2,17.6% (active)
13,Cc1ccc2[nH]c3c(c2c1)CNCC3,-13.7% (inactive)
14,Cc1cccc(OCC(=O)NC(=S)N2CCCc3ccccc32)c1,-23.9% (inactive)
15,Cc1ccc(C(=O)c2ccccc2C(=O)O)c(O)c1,-21.5% (inactive)
16,COc1ccc(NC(=O)c2onc(C)c2Cl)cc1,-22.4% (inactive)
17,CCOC(=O)Cc1csc(NC(=S)NC(=O)c2ccc(Cl)cc2)n1,-7.1% (inactive)
18,CC1CN(C(=S)NC(=O)c2ccc(Cl)cc2)CC(C)O1 (configuration not stated),-3.2% (inactive)
19,CCOC(=O)c1nnn(CC(=O)Nc2cccc(F)c2)c1C(=O)OCC,-9.5% (inactive)
20,COC(=O)C1CN(C(=O)COc2ccc(C)c(C)c2)c2ccccc2O1 (configuration not stated),-18.1% (inactive)
21,CC1CC(C)CN(CCCNC(=O)Cc2c(C(=O)O)[nH]c3ccccc23)C1 (configuration not stated),-14.9% (inactive)
22,COc1cccc(CN(C)CC2CCCN(CCc3ccc(Cl)cc3)C2)c1OC (configuration not stated),-26.8% (inactive)
23,Cc1ccc(C(C)C)c(OCc2n[nH]c(=S)o2)c1,10.8% (active)
24,Oc1c(Br)cc(Br)cc1C=Nc1cccc2ncccc12,30.9% (active)
25,Cc1ccc(NC(=O)c2cc(-c3ccc4c(c3)OCO4)on2)cc1,-8.6% (inactive)

row,Compound,"activity change, less the hit threshold"
1,O=C(NC(=S)Nc1ccc(C(F)(F)F)cc1)c1csnn1,87% (active)
2,CCc1ccc(NC(=S)NC(=O)c2c(-c3ccccc3Cl)noc2C)cc1,-17.1% (inactive)
3,O=S(=O)(NC(=S)NC1CCCCC1)c1ccc(Cl)cc1,19.8% (active)
4,COc1ccc(N2CCN(C(=S)Nc3cccc(OC)c3)CC2)cc1,-8.3% (inactive)
5,COC(=O)c1sccc1NC(=O)CSc1ccccc1NS(=O)(=O)c1cc(Cl)ccc1Cl,-17% (inactive)
6,CC1CCCCC1NC(=S)NC(=O)c1sc2ccccc2c1Cl (configuration not stated),-10% (inactive)
7,CN(C1=C(NC(=O)c2ccccc2)C(=O)c2ccccc2C1=O)C1CCS(=O)(=O)C1 (configuration not stated),-3.2% (inactive)
8,O=C(NN1C(=O)C2C(c3ccccc3)C=CC(c3ccccc3)C2C1=O)c1cccc(Br)c1 (configuration not stated),-3.8% (inactive)
9,O=c1oc2ccccc2c(Cl)c1CN1CCCCC1,8.6% (active)
10,Cc1cccc(/C=N/Nc2ccc3ccccc3n2)c1,-14.1% (inactive)
11,S=c1nc(-c2ccccc2)c(-c2ccccc2)n[nH]1,-18.5% (inactive)
12,Cn1c(=O)[nH]c(=O)c2c1nc(CN1CCN(c3ccccc3F)CC1)n2CCCc1ccccc1,-12.9% (inactive)
13,COc1cccc(C(=O)NC(=S)Nn2cnnc2)c1OC,-19.6% (inactive)
14,CC1(C)Cc2c(sc3[nH]c(=S)n(Cc4ccccc4)c(=O)c23)CO1,11.3% (active)
15,CCCCCOCC1CC(C/C(C)=N/Nc2nc(-c3ccccc3)cs2)C(=O)O1 (configuration not stated),-18.7% (inactive)
16,CN(C(=O)CSc1ncnc2sc(-c3ccccc3)cc12)C1CCS(=O)(=O)C1 (configuration not stated),80.2% (active)
17,CCc1ccc(OCC(=O)Nc2ncn[nH]2)cc1,-16.1% (inactive)
18,CCCCCC/C(C)=C1/SC(=S)NC1=O,71.1% (active)
19,CC(=O)Nc1ccc2nc(NC(=O)c3ccc([N+](=O)[O-])o3)sc2c1,-16.8% (inactive)
20,S=c1[nH]nc(-c2ccc(Cl)cc2)n1Cc1ccccc1,-30.3% (inactive)
21,CSc1ccc(/C=N/NC(=O)c2cccs2)cc1,-22.9% (inactive)
22,Cc1ccc(NC(=O)c2ccc(CNS(=O)(=O)c3cccc(C(F)(F)F)c3)cc2)cc1,-15.6% (inactive)
23,CC(/C=C1\SC(=S)N(c2ccc(C(=O)O)cc2)C1=O)=C\c1ccccc1,-20.4% (inactive)
24,O=c1c2cc(Br)ccc2nc(-c2cccc(Cl)c2)n1O,111% (active)
25,Cc1ccc(/C=N/NC(=O)c2cc(-c3ccncc3)nc3ccccc23)o1,-26.9% (inactive)

row,Compound,"activity change, less the hit threshold"
1,Cc1c(C(=O)NC(=S)NCc2cccnc2)oc2ccccc12,-18.2% (inactive)
2,C=CCNC(=S)Nc1sc2c(c1C(=O)OCC)CC(C(C)C)OC2 (configuration not stated),16.9% (active)
3,CC(C)CCn1c(=S)[nH]c2ncccc2c1=O,-3.7% (inactive)
4,CC(=O)c1c(N2CCCC2)[nH]c(-c2ccccc2)nc1=S,-6% (inactive)
5,O=C1C=C(c2ccccc2)OC(=O)C1C(=O)c1ccccc1 (configuration not stated),-12.8% (inactive)
6,Cc1ccc(C(=O)NNc2cc(N3CCCC3)nc(N3CCCC3)n2)cc1,16.1% (active)
7,O=C(c1csc(Nc2ccccc2Cl)n1)N1CCCC1,-14.5% (inactive)
8,COCCN1C(=O)C(=O)/C(=C(/O)c2ccc(S(=O)(=O)N3CCOCC3)cc2)C1c1ccc(OC)c(OC)c1 (configuration not stated),-17.7% (inactive)
9,CCC(C)(C)NC(=O)c1ccc(Sc2nncn2C)c([N+](=O)[O-])c1,-20.1% (inactive)
10,NNC(=O)CNc1ccccc1Cl,-15.1% (inactive)
11,O=c1cc(O)c2ccccc2n1Cc1ccccc1Cl,-12.7% (inactive)
12,O=C(CN(C(=O)CNS(=O)(=O)c1ccc(F)cc1)c1cccc(F)c1)NCC1CCCO1 (configuration not stated),-19% (inactive)
13,O=C(CSc1nc2cc(Cl)ccc2s1)c1cc2ccccc2o1,-2% (inactive)
14,COc1ccccc1C(=O)COC(=O)c1ccc(-n2cnnn2)cc1,-14.7% (inactive)
15,CCC1=C(OC(=O)N(CC)CC)N2C(=O)OC(=NCC3CC3)[C@]2(C)[C@H]2C1=CC[C@H]1C(=O)N(C)C(=O)[C@H]12,-15.9% (inactive)
16,O=C(NCc1cccc(Cl)c1)c1ccncc1,-23.6% (inactive)
17,Cc1cc(C)c(C(=O)c2ccc(C(=O)N3CCCCC3)cc2)c(C)c1,9.9% (active)
18,O=c1c(-c2ccccc2)[n+]([O-])c2ccccc2n1O,-16.2% (inactive)
19,O=c1ccn(CCCBr)c(=O)[nH]1,-13.2% (inactive)
20,CC1CCCCC1NC(=S)NC(=O)c1cccs1 (configuration not stated),27.8% (active)
21,Fc1cccc(C2NN=C(c3ccccc3)S2)c1 (configuration not stated),-7.2% (inactive)
22,COc1cc(C(=O)Nc2ccc(O)cc2C(=O)O)ccc1OC(C)=O,-10.8% (inactive)
23,Cc1ccc2nsnc2c1S(=O)(=O)Nc1cccc2nsnc12,3.5% (active)
24,Cc1ccc(NC(=O)c2ccc3c(c2)CCN3S(C)(=O)=O)c(C)c1,-23.2% (inactive)
25,O=C(/C=C/c1ccccc1)Nc1ccc(S(=O)(=O)N2CCOCC2)cc1,-12.6% (inactive)

row,Compound,"activity change, less the hit threshold"
1,CCn1c2ccccc2c2cc(NC(=O)COc3ccccc3)ccc21,-20.7% (inactive)
2,Cc1cc(F)ccc1NC(=O)C1CCN(C(=O)Nc2ccccc2)CC1,-20.3% (inactive)
3,CSc1ccccc1-n1nnnc1SCC(=O)Nc1cc(C)ccc1C,-20.8% (inactive)
4,Cc1ccc(-c2csc3nc[nH]c(=S)c23)cc1C,2.5% (active)
5,CCN1C(=O)/C(=C/N2CCc3ccccc32)SC1=S,-17.3% (inactive)
6,CSc1ccc(CNc2nc3ccccc3n3cnnc23)cc1,-28.3% (inactive)
7,COc1ccc(/C(C)=N/Nc2ccc(C(=O)O)cc2)c(OC)c1,-18.1% (inactive)
8,COc1ccc(-n2c(SCC#N)nnc2-c2cccnc2)cc1,-24.2% (inactive)
9,CCNC(=S)N/N=C1\C(=O)c2cccc3cccc1c23,-4% (inactive)
10,Cc1ccc(NC(=O)COc2cccnc2[N+](=O)[O-])cc1S(=O)(=O)N1CCOCC1,-18.2% (inactive)
11,CC(=O)c1cccc(NC(=O)NCc2cccs2)c1,-14.9% (inactive)
12,Cc1ccc(CNC(=O)CCc2ccc(S(=O)(=O)NCC(C)C)cc2)cc1,-18.2% (inactive)
13,COc1ccccc1CC(=O)Nc1ccc(OC)c(OC)c1,-12.4% (inactive)
14,CCOC(=O)Cn1cc(C=O)c2ccccc21,-12.9% (inactive)
15,O=C(CSc1nc(-c2ccccc2)nc2ccc(F)cc12)Nc1cccc(C(=O)O)c1,-4.9% (inactive)
16,COc1ccc(OC)c(NC(=O)C(=O)NNC(=O)c2cccs2)c1,-6.1% (inactive)
17,O=C(NC(=S)Nc1ccccc1N1CCCC1)c1ccc(-c2cccc([N+](=O)[O-])c2)o1,-10.1% (inactive)
18,CCC(C)c1ccccc1NC(=S)NC(=O)c1ccco1 (configuration not stated),60.2% (active)
19,O=C(COc1ccccc1)NC(=S)N1CCc2ccccc21,2.7% (active)
20,COCCCn1c(=S)[nH]c2c(sc3ccccc32)c1=O,-11.4% (inactive)
21,O=Cc1cc(-c2ccccc2)[nH]c1-c1ccccc1,-15.3% (inactive)
22,COc1ccc(C)cc1-n1nnnc1SCc1nc2ccccc2c(=O)[nH]1,-22% (inactive)
